Results from publication PMC7819943, “Rice protein-binding microarrays: a tool to detect cis-acting elements near promoter regions in rice”.
Over roughly 68,000 sequences, “fluorescence intensity (a.u.)” has its median near 9,100; the highest 2% begin near 16,000. The sample holds the highest values, similar sequences and a random draw of the others, so the mix is not that of the screen.

Target: OsWRKY34 (Oryza sativa, UniProt Q0JBA9 1-250)
Assay: protein-binding microarray (RPBM); PBS, 2% BSA, 51.3 ng/ul salmon testes DNA, 50 uM zinc acetate, 200 nM TF, 25 C, 1 h; high values mean tight binding
Settings: protein: recombinant; tags: N-terminal polyhistidine and DsRed monomer fusion (pET32a); label: CyDye5-dUTP incorporated in the synthesized complementary strand; 3' TTTTT single-stranded linker to array surface; dsDNA, one strand shown
In short: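 The binding signal is fluorescence intensity per feature, in arbitrary units, read on an Axon 4000B scanner. Polyhistidine- and DsRed-tagged transcription factors (N-terminal fusions) from E. coli BL21-CodonPlus were purified on Ni–NTA and applied at 200 nM for 1 h at 25 °C to a double-stranded, BSA-blocked custom Agilent array in buffer with 50 µM zinc acetate.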

Chain of OsWRKY34 (Q0JBA9 entry or part of it): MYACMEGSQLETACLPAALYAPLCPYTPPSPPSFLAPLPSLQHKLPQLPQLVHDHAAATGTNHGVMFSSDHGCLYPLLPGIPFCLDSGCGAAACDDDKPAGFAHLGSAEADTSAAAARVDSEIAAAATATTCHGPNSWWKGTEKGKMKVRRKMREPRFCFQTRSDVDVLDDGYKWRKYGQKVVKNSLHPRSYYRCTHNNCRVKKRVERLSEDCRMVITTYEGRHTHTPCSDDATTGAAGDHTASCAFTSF

In order of falling binding signal:
1. CACCGTTGACTTTTTCTCACATGTTTGACCATTCGTCTTACGGAGTCACCTAGTGCAG  48400 fluorescence intensity (a.u.)
2. GCCGTTGACTTTTTCTCACATATTTGACCATTCGTCTTATCGGAGTCACCTAGTGCAG  45300 fluorescence intensity (a.u.)
3. TGATGCCGTTGACTTTTTCTCATATGTTTGACCATTCGTCCGGAGTCACCTAGTGCAG  44800 fluorescence intensity (a.u.)
4. CGCCGTTGACTTTTTCTCACATGTTTGACCATTCGTCTTACGGAGTCACCTAGTGCAG  42500 ± 475 fluorescence intensity (a.u.)
5. CGTTGACTTTTTCTCACATGTTTGACCATTCGTCTTATTCCGGAGTCACCTAGTGCAG  31500 fluorescence intensity (a.u.)
6. AGATGACGCCGTTGACTTTTTCTTACATATTTGACCATTCCGGAGTCACCTAGTGCAG  25400 fluorescence intensity (a.u.)
7. ACCATGTTGACTTTTTGCACATTTATAGAATCTTTTGGTACGGAGTCACCTAGTGCAG  21800 fluorescence intensity (a.u.)
8. TAGCTCATTCATGCCTCCATCGGTTGACTTTTTTTTTCTACGGAGTCACCTAGTGCAG  20500 fluorescence intensity (a.u.)
9. TCATCTCACGCTGTTGACTTTCTCTTTTTTTTTCGGGGAGCGGAGTCACCTAGTGCAG  18000 fluorescence intensity (a.u.)
10. CATTGACTTTTTCTCACATATTTGTCCATTCGTCTTATTACGGAGTCACCTAGTGCAG  16100 fluorescence intensity (a.u.)
11. TTGACTTTTTCTCACATGTTTGACCATTCGTCTTATTCAACGGAGTCACCTAGTGCAG  15400 fluorescence intensity (a.u.)
12. TTGACCTTTTCTCACATGTTTAACCATTCGTCTTATTTAACGGAGTCACCTAGTGCAG  13500 fluorescence intensity (a.u.)
13. GTTGACTTTTTTTCACATGTTTGACCATTCATCTTATTCACGGAGTCACCTAGTGCAG  13400 fluorescence intensity (a.u.)
14. AATAGATGACGTTGTTGACTTTTTCTCATATGTTTGACCACGGAGTCACCTAGTGCAG  13000 fluorescence intensity (a.u.)
15. TGACTTTTTCTCACATGTTTGACCATTCGTCTTATTAAAACGGAGTCACCTAGTGCAG  12500 fluorescence intensity (a.u.)
16. ATAGATGACGCCGTTGATTTTTTCTCATATGTTTGACCATCGGAGTCACCTAGTGCAG  11600 fluorescence intensity (a.u.)
17. ACTGTCCACTCACTTTTTCTTCACCCAGGAGACGAAATTTCGGAGTCACCTAGTGCAG  11200 fluorescence intensity (a.u.)
18. TTCTCACATGTTTGACCATTCGTCTTATTAAAAATTTTATCGGAGTCACCTAGTGCAG  11100 fluorescence intensity (a.u.)
19. CGACTCCGACCTCTGCTCTCTTCCTTTTACACCCCATATCCGGAGTCACCTAGTGCAG  11100 fluorescence intensity (a.u.)
20. TGACTTTTTCTCACATGTTTGACCATTCGTCTTATTCAAACGGAGTCACCTAGTGCAG  10900 ± 914 fluorescence intensity (a.u.)
21. TAGATGACGCCGTTGATTTTTTTCTCACATATTTGACCATCGGAGTCACCTAGTGCAG  10700 fluorescence intensity (a.u.)
22. TGGCTTATCTCGTTTTGTATATCATCTTCTTAATCTTTTTCGGAGTCACCTAGTGCAG  10500 fluorescence intensity (a.u.)
23. ACACAGGCAGCAGTAGCACCTCGATCCATCTACCATTTTACGGAGTCACCTAGTGCAG  10200 fluorescence intensity (a.u.)
24. GGGGTTTATTATTTTCCCGGGTTAAATTGCCACGTAAGCACGGAGTCACCTAGTGCAG  10100 fluorescence intensity (a.u.)
25. ATTAGGGATAACCGTCACTGTTTGTTGCTGTTTTTATGTTCGGAGTCACCTAGTGCAG  9960 fluorescence intensity (a.u.)
26. TTGGTGACTAAGCAGCTAGCTCATATTCCGTTTCAGCTTCCGGAGTCACCTAGTGCAG  9770 fluorescence intensity (a.u.)
27. AGTTAGTCAAGCGTATCCTATTTTACGTGCCCGCGCGAATCGGAGTCACCTAGTGCAG  9610 fluorescence intensity (a.u.)
28. CACGACCTTAAGCCTCATAATTTGGACAATCACAGCAACTCGGAGTCACCTAGTGCAG  9170 fluorescence intensity (a.u.)
29. TTTACTAAACTCGATCAGTTCTTCCCATATACTCTTGTGACGGAGTCACCTAGTGCAG  9070 fluorescence intensity (a.u.)
30. GTGGCGTCAAAGTATTGAGGGCGGGGATGCGGCCACCGTACGGAGTCACCTAGTGCAG  8640 fluorescence intensity (a.u.)
31. TCTCGCTCGTTTTACCGCAGCATTTTGTTGTTGCTCTAGCCGGAGTCACCTAGTGCAG  8620 fluorescence intensity (a.u.)
32. ACCTGTGCTTGATGGGATGGAAGCTTGGATTAGGTTGGTTCGGAGTCACCTAGTGCAG  8560 fluorescence intensity (a.u.)
33. TTTTTTCTCACATGTTTGACCATTCGTCTTATTCAAAAAACGGAGTCACCTAGTGCAG  8550 fluorescence intensity (a.u.)
34. CTTAGCTCGTATGTAGACTTTTGATGGCTTAATCCTATTTCGGAGTCACCTAGTGCAG  8550 fluorescence intensity (a.u.)
35. AGTTGTTCTTCTCAGCAGGTTGCTGTCATCTTAGACTTTTCGGAGTCACCTAGTGCAG  8410 fluorescence intensity (a.u.)
36. TTACACTTTCTCCTCCATCATGCGCTCATGGCCATCCATTCGGAGTCACCTAGTGCAG  8320 fluorescence intensity (a.u.)
37. GACTATCTTGTCGTTCGGTCCAAAAACCGGCGCCTTATGACGGAGTCACCTAGTGCAG  8300 fluorescence intensity (a.u.)
38. TTCTCCATTTTTTCATGGTTGACTCTAATCTTCATGACTACGGAGTCACCTAGTGCAG  8280 fluorescence intensity (a.u.)
39. CTGCCTCGCTGCCGCCTGCCGTCTCCCCGGGCCCATCTTTCGGAGTCACCTAGTGCAG  8210 fluorescence intensity (a.u.)
40. TCGTCCGCTGCAGCCGCTCGCTAGCTAGTAGCTATAGCTACGGAGTCACCTAGTGCAG  8160 fluorescence intensity (a.u.)
41. ATCAACCATGAACCATCCGCGCCCGCGCACCTCCTCCTCTCGGAGTCACCTAGTGCAG  8100 fluorescence intensity (a.u.)
42. GCACATGTTTGACCATTCATCTTATAAGAAAAAACTTTTGCGGAGTCACCTAGTGCAG  8090 fluorescence intensity (a.u.)
43. ATAATAATATTTTTCACCTATGCCATACTTCTTTTGTCAACGGAGTCACCTAGTGCAG  8040 fluorescence intensity (a.u.)
44. TCTCGTGTTCCTCTTCACTACCACTTCTAGAAGCTTCCTCCGGAGTCACCTAGTGCAG  8020 fluorescence intensity (a.u.)
